Experimental data taken from the supplement of paper PMC10849652.
Targets with a hit are over-represented here; the source holds about 8,800 in all. About 0.5% of all pairs of compound and target were hits.

Assays:
Test in all cases: log2 fold change, soluble protein after heating vs DMSO (PISA); higher = thermal stabilisation; K562 lysate, 10 uM; active = over 0.2 and 3.5 SD of the protein, either way, in both replicates (recomputed)
nilotinib = compound: Cc1cn(-c2cc(NC(=O)c3ccc(C)c(Nc4nccc(-c5cccnc5)n4)c3)cc(C(F)(F)F)c2)cn1 [nilotinib]
Outline: (§1)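 Log-two fold change in thermal stability relative to solvent controls is reported from duplicates. For each sample, crude K562 extract from dounce-homogenised pellets in PBS pH 7.4 with 1 mM MgCl2, at 1 mg/mL protein, was treated with 10 μM compound for 30 min. Aliquots heated for 3 min across 48°C-58°C were pooled, brought to 0.5% NP-40 at 4°C and cleared at 21,000xg for 90 min. The supernatant was quantified by TMTpro 16plex LC-MS/MS with channel sums equalised.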

[1] = compound: Cc1nc(Nc2n[nH]c3c2CN(C(=O)N[C@H](CN(C)C)c2ccccc2)C3(C)C)c2sccc2n1
Outline: as §1

dasatinib = compound: Cc1nc(Nc2ncc(C(=O)Nc3c(C)cccc3Cl)s2)cc(N2CCN(CCO)CC2)n1 [dasatinib]
Outline: as §1

[2] = compound: Cc1ncc(-c2ccnc(Nc3ccc(S(C)(=O)=O)cc3)n2)n1C(C)C
Outline: as §1

[3] = compound: Cn1cc(-c2ccc3c(c2)CCN3C(=O)Cc2cccc(C(F)(F)F)c2)c2c(N)ncnc21
Outline: as §1

quisinostat = compound: Cn1cc(CNCC2CCN(c3ncc(C(=O)NO)cn3)CC2)c2ccccc21 [quisinostat]
Outline: as §1

tipifarnib = compound: Cn1cncc1[C@@](N)(c1ccc(Cl)cc1)c1ccc2c(c1)c(-c1cccc(Cl)c1)cc(=O)n2C [tipifarnib]
Outline: as §1

[4] = compound: NC(=O)Nc1cc(-c2cccc(F)c2)sc1C(=O)N[C@H]1CCCNC1
Outline: as §1

[5] = compound: NC(=O)c1cnc(N[C@@H]2CCCC[C@@H]2N)nc1Nc1cccc(-n2nccn2)c1
Outline: as §1

[6] = compound: NC1(c2ccc(-c3nc4ccn5c(=O)[nH]nc5c4cc3-c3ccccc3)cc2)CCC1
Outline: as §1

Measured: log2 fold change

MYO1C (UniProt O00159)
UniProt O00159, sequence (O00159 whole entry, looked up): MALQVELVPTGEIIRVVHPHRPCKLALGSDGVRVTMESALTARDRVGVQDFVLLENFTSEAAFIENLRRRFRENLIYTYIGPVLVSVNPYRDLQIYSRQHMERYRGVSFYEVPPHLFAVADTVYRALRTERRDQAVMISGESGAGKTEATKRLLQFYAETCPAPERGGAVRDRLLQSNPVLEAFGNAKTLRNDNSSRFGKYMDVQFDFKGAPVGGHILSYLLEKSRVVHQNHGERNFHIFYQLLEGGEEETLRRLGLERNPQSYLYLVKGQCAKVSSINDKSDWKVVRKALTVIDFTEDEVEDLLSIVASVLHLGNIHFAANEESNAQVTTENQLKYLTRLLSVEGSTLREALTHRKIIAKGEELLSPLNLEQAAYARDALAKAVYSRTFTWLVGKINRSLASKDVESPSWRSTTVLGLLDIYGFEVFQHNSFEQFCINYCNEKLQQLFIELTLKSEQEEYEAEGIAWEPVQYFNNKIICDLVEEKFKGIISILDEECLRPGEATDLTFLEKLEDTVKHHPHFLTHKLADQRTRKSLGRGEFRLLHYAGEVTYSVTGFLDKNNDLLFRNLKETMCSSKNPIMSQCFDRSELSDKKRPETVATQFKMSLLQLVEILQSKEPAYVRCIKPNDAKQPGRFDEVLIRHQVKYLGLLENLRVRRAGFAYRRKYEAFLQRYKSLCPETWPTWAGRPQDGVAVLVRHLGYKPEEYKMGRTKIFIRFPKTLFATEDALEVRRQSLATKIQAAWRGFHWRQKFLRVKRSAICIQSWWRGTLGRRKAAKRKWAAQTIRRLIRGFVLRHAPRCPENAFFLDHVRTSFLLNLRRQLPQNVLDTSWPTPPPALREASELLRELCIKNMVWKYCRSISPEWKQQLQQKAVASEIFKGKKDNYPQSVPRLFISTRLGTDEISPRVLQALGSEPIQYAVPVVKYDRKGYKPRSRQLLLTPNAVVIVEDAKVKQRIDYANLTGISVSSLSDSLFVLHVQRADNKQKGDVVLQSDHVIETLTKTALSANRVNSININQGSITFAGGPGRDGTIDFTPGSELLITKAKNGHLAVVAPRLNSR
inactive: nilotinib 0.019 | [1] -0.013 | dasatinib 0.112 | [2] 0.005 | [3] -0.038 | quisinostat -0.052 | tipifarnib 0.019 | [4] -0.082 | [5] 0 | [6] -0.087

PAFAH1B3 (UniProt Q15102)
UniProt Q15102, sequence (Q15102 whole entry, looked up): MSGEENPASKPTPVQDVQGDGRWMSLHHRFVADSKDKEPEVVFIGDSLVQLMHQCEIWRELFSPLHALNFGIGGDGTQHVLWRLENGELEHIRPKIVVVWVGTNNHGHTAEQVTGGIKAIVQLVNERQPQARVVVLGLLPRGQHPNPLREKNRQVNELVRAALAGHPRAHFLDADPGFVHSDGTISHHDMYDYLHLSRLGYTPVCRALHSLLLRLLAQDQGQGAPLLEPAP
inactive: nilotinib 0.005 | [1] 0.036 | dasatinib -0.057 | [2] -0.026 | [3] 0.03 | quisinostat 0.01 | tipifarnib -0.01 | [4] -0.009 | [5] 0.031 | [6] 0.021

NUP210 (UniProt Q8TEM1)
UniProt Q8TEM1, sequence (Q8TEM1 whole entry, looked up): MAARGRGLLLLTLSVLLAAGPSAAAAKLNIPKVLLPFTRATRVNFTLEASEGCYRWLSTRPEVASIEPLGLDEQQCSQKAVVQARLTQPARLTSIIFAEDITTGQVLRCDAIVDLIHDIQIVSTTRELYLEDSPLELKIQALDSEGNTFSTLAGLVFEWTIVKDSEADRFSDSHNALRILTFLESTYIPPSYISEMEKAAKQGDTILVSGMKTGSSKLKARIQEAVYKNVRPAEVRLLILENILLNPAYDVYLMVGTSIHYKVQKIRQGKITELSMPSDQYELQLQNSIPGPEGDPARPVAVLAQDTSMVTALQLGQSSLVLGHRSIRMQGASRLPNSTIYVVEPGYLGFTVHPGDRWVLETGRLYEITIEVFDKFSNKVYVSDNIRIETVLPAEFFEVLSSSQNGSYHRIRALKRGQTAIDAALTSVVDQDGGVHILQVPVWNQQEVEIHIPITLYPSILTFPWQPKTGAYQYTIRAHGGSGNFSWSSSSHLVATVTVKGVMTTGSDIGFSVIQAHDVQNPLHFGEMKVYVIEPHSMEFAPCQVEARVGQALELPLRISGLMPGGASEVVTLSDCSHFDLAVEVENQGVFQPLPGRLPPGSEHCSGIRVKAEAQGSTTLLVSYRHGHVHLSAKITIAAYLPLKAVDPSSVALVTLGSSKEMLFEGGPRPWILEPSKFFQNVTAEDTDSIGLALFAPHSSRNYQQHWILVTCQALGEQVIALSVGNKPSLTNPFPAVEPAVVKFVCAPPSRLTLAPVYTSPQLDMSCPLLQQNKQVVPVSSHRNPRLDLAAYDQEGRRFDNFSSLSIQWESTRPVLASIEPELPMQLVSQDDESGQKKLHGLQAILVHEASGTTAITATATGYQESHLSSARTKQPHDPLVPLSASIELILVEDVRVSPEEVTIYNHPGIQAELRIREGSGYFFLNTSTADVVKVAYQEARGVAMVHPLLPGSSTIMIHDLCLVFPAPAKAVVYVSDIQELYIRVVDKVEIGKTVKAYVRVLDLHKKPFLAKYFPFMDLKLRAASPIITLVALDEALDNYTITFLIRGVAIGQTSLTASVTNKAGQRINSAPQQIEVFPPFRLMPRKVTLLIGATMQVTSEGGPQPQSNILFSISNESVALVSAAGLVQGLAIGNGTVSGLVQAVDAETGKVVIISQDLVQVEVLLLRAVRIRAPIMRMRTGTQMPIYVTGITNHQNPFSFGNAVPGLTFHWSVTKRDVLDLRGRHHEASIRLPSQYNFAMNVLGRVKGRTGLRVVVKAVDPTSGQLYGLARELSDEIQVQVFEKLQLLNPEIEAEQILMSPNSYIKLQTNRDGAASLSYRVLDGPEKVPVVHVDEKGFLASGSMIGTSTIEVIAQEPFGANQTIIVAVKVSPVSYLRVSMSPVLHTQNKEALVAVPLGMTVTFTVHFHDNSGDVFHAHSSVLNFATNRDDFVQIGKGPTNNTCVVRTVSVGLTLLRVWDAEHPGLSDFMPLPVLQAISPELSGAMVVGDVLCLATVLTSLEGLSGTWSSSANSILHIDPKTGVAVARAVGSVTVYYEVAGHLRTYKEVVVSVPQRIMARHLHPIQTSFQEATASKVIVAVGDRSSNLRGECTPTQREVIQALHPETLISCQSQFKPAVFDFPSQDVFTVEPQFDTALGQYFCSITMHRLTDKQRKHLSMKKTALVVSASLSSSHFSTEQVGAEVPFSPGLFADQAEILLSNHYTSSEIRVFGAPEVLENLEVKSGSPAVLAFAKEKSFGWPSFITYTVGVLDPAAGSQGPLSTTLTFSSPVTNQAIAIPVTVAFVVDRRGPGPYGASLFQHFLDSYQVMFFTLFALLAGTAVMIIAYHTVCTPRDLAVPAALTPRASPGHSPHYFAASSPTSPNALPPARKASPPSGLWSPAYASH
inactive: nilotinib -0.019 | [1] -0.008 | dasatinib -0.08 | [2] 0.009 | [3] 0.001 | quisinostat 0.084 | tipifarnib -0.043 | [4] -0.01 | [5] 0.059 | [6] -0.019

NOCT (UniProt Q9UK39)
UniProt Q9UK39, sequence (Q9UK39 whole entry, looked up): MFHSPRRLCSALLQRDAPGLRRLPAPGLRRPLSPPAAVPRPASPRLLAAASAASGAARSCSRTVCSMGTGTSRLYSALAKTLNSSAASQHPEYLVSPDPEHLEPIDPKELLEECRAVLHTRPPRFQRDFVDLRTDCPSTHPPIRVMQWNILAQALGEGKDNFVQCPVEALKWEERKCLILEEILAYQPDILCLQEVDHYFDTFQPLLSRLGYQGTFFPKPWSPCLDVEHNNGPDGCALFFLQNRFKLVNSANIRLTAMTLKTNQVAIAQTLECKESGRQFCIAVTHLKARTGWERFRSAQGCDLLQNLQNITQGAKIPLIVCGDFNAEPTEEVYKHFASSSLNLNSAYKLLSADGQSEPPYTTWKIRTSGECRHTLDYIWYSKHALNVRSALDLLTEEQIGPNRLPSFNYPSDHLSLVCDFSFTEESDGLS
inactive: nilotinib -0.045 | [1] 0.011 | dasatinib 0.013 | [2] -0.084 | [3] 0.017 | quisinostat 0 | tipifarnib 0.061 | [4] 0.043 | [5] 0.004 | [6] -0.014

NPTN (UniProt Q9Y639)
UniProt Q9Y639, sequence (Q9Y639 whole entry, looked up): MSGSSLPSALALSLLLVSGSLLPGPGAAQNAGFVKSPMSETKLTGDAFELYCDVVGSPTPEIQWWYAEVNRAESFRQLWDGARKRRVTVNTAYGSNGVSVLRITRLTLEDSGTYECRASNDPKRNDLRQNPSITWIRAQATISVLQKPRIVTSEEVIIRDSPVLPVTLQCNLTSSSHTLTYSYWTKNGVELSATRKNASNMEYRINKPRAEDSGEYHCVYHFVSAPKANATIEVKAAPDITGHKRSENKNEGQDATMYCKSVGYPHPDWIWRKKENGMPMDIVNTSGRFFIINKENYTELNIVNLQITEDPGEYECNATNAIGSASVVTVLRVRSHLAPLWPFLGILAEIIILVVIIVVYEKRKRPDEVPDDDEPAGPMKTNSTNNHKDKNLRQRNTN
inactive: nilotinib -0.029 | [1] 0.005 | dasatinib -0.06 | [2] -0.025 | [3] -0.009 | quisinostat -0.038 | tipifarnib 0.043 | [4] 0.031 | [5] 0.004 | [6] 0.002

PAXBP1 (UniProt Q9Y5B6)
UniProt Q9Y5B6, sequence (Q9Y5B6 whole entry, looked up): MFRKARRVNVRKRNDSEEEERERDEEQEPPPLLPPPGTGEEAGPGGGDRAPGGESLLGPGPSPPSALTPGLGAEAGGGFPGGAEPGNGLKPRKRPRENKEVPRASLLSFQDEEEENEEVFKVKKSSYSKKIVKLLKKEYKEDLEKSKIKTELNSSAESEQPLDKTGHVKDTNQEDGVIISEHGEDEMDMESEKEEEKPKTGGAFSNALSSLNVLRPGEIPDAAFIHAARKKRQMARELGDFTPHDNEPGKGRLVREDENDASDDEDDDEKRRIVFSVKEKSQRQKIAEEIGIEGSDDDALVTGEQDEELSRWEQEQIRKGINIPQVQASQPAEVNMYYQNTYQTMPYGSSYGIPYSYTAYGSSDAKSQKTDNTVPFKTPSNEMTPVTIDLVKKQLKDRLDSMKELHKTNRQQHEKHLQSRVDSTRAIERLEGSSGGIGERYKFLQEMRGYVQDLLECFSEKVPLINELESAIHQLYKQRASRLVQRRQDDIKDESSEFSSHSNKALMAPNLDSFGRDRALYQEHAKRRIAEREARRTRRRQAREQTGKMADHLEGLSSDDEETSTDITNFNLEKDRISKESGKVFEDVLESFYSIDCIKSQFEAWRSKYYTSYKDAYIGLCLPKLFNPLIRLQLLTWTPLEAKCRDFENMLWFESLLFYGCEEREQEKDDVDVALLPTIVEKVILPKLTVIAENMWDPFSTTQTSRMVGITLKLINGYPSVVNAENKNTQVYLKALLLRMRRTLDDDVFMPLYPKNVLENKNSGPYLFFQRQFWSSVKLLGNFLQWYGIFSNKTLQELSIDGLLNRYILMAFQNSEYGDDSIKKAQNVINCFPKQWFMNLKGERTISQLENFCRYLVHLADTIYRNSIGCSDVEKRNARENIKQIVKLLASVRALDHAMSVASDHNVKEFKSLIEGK
inactive: nilotinib -0.014 | [1] 0.012 | dasatinib -0.046 | [2] 0.011 | [3] 0.024 | quisinostat -0.041 | tipifarnib -0.008 | [4] 0.031 | [5] 0.023 | [6] -0.006
